Results filed as inconclusive are left out. A number with no mark means an inactive call. Calls of active or inactive are those of the source. Calls follow the shape of the dose curve; as a rule, active = well fitted inhibition curve with a large enough effect; inconclusive = small, poorly fitted or top-dose-only effect; inactive = no such curve, though single readings can be large or run the other way.
Target: N-terminal Xaa-Pro-Lys N-methyltransferase 1 (Homo sapiens) (UniProt Q9BV86)
Assay: qHTS Assay for Inhibitors of N-terminal methyltransferase 1 (NTMT1): MTaseGlo Confirmatory Screen, Round 2
Details: NTMT1 enzyme, MTase-Glo SAH luminescence; series mostly up to 57.4 µM; activity change, negative = inhibition: at the top concentration
Method in brief: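 NTMT1 (125 nM) with 100 µM SAM was preincubated ~15 min with compound, then 1 µM SPKRIA peptide was added for 30 min at RT. SAH was detected by MTase-Glo luminescence, normalized to no-enzyme and DMSO controls, and fitted to a 4-parameter Hill equation.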
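For activity change, negative = inhibition in this document: plate controls were DMSO for no effect and no enzyme control for full effect.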
Potency is read from the fitted curve at half-maximal effect.

Chain of N-terminal Xaa-Pro-Lys N-methyltransferase 1 (Homo sapiens) (Q9BV86 whole entry, looked up): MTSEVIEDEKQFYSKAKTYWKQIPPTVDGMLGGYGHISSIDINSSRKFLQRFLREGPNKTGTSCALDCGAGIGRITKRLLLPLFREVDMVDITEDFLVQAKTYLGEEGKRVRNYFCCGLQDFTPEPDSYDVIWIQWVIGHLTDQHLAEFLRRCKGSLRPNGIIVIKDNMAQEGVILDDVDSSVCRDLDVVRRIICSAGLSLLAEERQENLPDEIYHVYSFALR

| SMILES | Potency | activity change, negative = inhibition |
| --- | --- | --- |
| Nc1c(S(=O)(=O)O)cc(Nc2ccc(Nc3nc(Cl)nc(Nc4ccc(S(=O)(=O)O)cc4)n3)c(S(=O)(=O)O)c2)c2c1C(=O)c1ccccc1C2=O | 31.6 µM (active) |  |
| Clc1ccc(N2CCN(Cc3c[nH]c4ncccc34)CC2)cc1 |  | -5.18% |
| CCN(CC)C(=S)SSC(=S)N(CC)CC |  | -6% |
| Nc1ncnc2c1[nH]c(=S)n2C1OC(CO)C(O)C1O (stereo not drawn) |  | 4.45% |
| S=C(S)N1CCCC1 |  | -11.1% |
| C=CCN1CCc2cc(O)c(O)cc2[C@H](c2ccccc2)C1 |  | -6.22% |
| C/C(=C\CNc1ncnc2c1ncn2[C@@H]1O[C@H](CO)[C@@H](O)[C@H]1O)CO |  | 54.8% |
| N.N.O=C(O)C1(C(=O)O)CCC1.[Pt] |  | -15.5% |
| COc1cc(/C=C(\C#N)C(=O)Nc2nnc(C(F)(F)F)s2)ccc1OCc1ccc(C(F)(F)F)cc1C(F)(F)F |  | -19.9% |
| N#C/C(=C\c1ccc(O)c(O)c1)C(=O)NCCCNC(=O)/C(C#N)=C/c1ccc(O)c(O)c1 | 7.94 µM (active) |  |
| Cc1cc2nc3c(=O)[nH]c(=O)nc-3n(C[C@H](O)[C@H](O)[C@H](O)COP(=O)(O)OP(=O)(O)OC[C@H]3O[C@@H](n4cnc5c(N)ncnc54)[C@H](O)[C@H]3O)c2cc1C |  | 756% [at 28.7 µM] |
| CC(CN1c2ccccc2Sc2ccccc21)N(C)C (stereo not drawn) |  | -1.58% |
| O=C1NC(=O)C(c2ccccc2[N+](=O)[O-])=C1Nc1ccc(O)c(Cl)c1 |  | -16.3% |
| COc1ccc(C(=O)/C(Cc2cc(OC)c(OC)c(OC)c2)=C(\C(=O)O)c2ccc3c(c2)OCO3)cc1 |  | -0.396% |
| Cc1ccc(S(=O)(=O)/C=C/C#N)cc1 |  | 1.59% |
| N#C/C(=C\c1ccc(O)c(O)c1)C(=O)c1ccc(O)c(O)c1 |  | 8.34% |
| CN1Cc2sccc2C(c2ccc(O)c(O)c2)C1 (stereo not drawn) |  | -1.5% |
| O=C1NC(=O)C(=Cc2ccc(-c3ccc(F)cc3O)o2)S1 | 35.5 µM (active) |  |
| S=C(Nc1ccccc1)Nc1nccs1 |  | -10.3% |

| SMILES | Potency | activity change, negative = inhibition |
| --- | --- | --- |
| CN(C)CCCN1c2ccccc2Sc2ccc(Cl)cc21 |  | -9.4% |
| O=c1c(O)c(-c2ccc(O)c(O)c2)oc2cc(O)cc(O)c12 | inactive |  |
| Cc1nn(-c2ccccc2)c(C)c1/C=N/N1CCN(Cc2ccccc2)CC1 |  | -0.834% |
| Nc1[nH]c(=O)nc2c1ncn2C1OC(CO)C(O)C1O (stereo not drawn) |  | -1.32% |
| C[C@H](Cc1ccc(O)c(O)c1)[C@@H](C)Cc1ccc(O)c(O)c1 | 15.8 µM (active) |  |
| CCN1CCC[C@H]1CNC(=O)c1cc(S(N)(=O)=O)ccc1OC |  | 3.8% |
| O=C(N[C@@H](Cc1ccccc1)C(=O)CCl)OCc1ccccc1 |  | -11% |
| COC(=O)[C@@H]1[C@H]2C[C@H]3c4[nH]c5ccccc5c4CCN3C[C@@H]2CC[C@@H]1O |  | 1.4% |
| NCCc1ccc(O)c(O)c1 |  | -1.75% |
| COc1cc2c(NC3CCN(C(C)C)CC3)nc(N3CCC(F)(F)CC3)nc2cc1OCCCN1CCCCC1 |  | -11.7% |
| OC[C@H]1O[C@H](n2cnc3c(N[C@H]4CCC[C@@H]4O)ncnc32)[C@H](O)[C@@H]1O |  | -6.84% |
| CN(C)CCCN1c2ccccc2Sc2ccccc21 |  | -0.647% |
| CCOC(=O)c1cnc2c(cnn2CC)c1NN=C(C)C |  | -8.57% |
| O=c1c(-c2ccc(O)cc2)coc2cc(O)cc(O)c12 |  | -10.5% |
| Oc1ccc(O)cc1 |  | -20.8% |
| CC(C)=CCNc1ncnc2c1ncn2[C@@H]1O[C@H](CO)[C@@H](O)[C@H]1O |  | 382% |
| CC1=C(\C=C/C(C)=C/C=C\C(C)=C\C(=O)O)C(C)(C)CCC1 |  | -22.4% |
| CCn1nc(C(=O)O)c(=O)c2cc3c(cc21)OCO3 |  | 0.226% |
| c1ccc(CN2CCC3(CCCc4ccccc43)CC2)cc1 |  | -6.98% |

From PubChem BioAssay AID1347147 (National Center for Advancing Translational Sciences (NCATS), 2019)
